The results in this text go back to PubChem BioAssay AID743143 (Broad Institute, 2013).

Each structure is given as a SMILES string. Measured potencies and affinities stand elsewhere. Calls of active or inactive are those of the source.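 How the source made its calls: active means falling signal curve whose fitted half-maximal dose lies at or below the top valid tested dose; inconclusive means flat fit showing 30 to 70% loss, or poor fit; inactive means rising signal, flat within 30%, or half-maximal dose above top.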

The experiment can be described thus: HepG2 cell cytotoxicity, dose response, cytotoxicity control, ATP luminescence, dry powder, Set4 (AID 743143). To be noted: HepG2 viability, CellTiter-Glo ATP luminescence, 72 h; series mostly up to 26 µM. For orientation: Cellular ATP, detected with luciferase, serves as a proxy for viable cell number.
On to `O=C(CCCNC(=O)c1ccc(Cl)cc1)N[C@@H]1CCCc2ccccc21`, for which the outcome was inactive.

Take `CC(CC(=O)NC1CCCc2ccccc21)NC(=O)c1ccccc1` (stereo not given): the compound was classed as inactive. To `CC(C)(C)OC(=O)NCCC(=O)N[C@H]1CCCc2ccccc21` belongs “inactive”; to `CN(C(=O)CCNC(=O)c1ccc(F)cc1F)C1CCCc2ccccc21` (stereo not given), “inactive”. Regarding `O=C(CCNC(=O)c1ccc(F)cc1)N[C@@H]1CCCc2ccccc21`, the result was inactive. To `CC(CC(=O)N(C)C1CCCc2ccccc21)NC(=O)c1ccccc1` (stereo not given) belongs “inactive”; to `COc1ccc(C(=O)NCCC(=O)N[C@@H]2CCCc3ccccc32)cc1`, “inactive”. Next, `O=C(CCNC(=O)c1ccc(Cl)cc1)N[C@@H]1CCc2ccccc21`: “inactive”; `C[C@@H](NC(=O)CCNC(=O)c1ccc(Cl)cc1)c1ccccc1`: “inactive”; `O=C(CCNC(=O)c1ccc(Cl)cc1)NC1CCCCC1`: “inactive”. Next, `O=C(CCNC(=O)c1ccc2c(c1)OC(F)(F)O2)N[C@@H]1CCCc2ccccc21`: “inactive”; `O=C(CCNC(=O)c1ccc(Cl)cc1)N[C@@H]1CCCc2ccccc21`: “inactive”. For the compound `O=C(NC1CCc2ccccc21)C1CCCN(C(=O)c2ccc(Cl)cc2)C1` (stereo not given), the outcome was inactive. For `O=C(CCCNC(=O)c1ccc(OC(F)(F)F)cc1)N[C@@H]1CCCc2ccccc21`, the call was inactive. Next, `CC(NC(=O)C1CCCN(C(=O)c2ccc(Cl)cc2)C1)c1ccccc1` (stereo not given): “inactive”; `O=C(CNC(=O)c1ccc(Cl)cc1)N[C@@H]1CCCc2ccccc21`: “inactive”. For `N#Cc1ccc(C(=O)NCCC(=O)N[C@@H]2CCCc3ccccc32)cc1`, the result was inactive.

For the compound `COc1ccccc1C(=O)NCCC(=O)NC1CCCc2ccccc21` (stereo not given), the outcome was inactive. To `CC(NC(=O)CCNC(=O)c1ccc(Cl)cc1)c1ccc2c(c1)OCO2` (stereo not given) belongs “inactive”; to `CC(=O)NCCC(=O)N[C@@H]1CCCc2ccccc21`, “inactive”. To `Cc1ccc(C(=O)NCCC(=O)N[C@@H]2CCCc3ccccc32)cc1` belongs “inactive”; to `O=C(CCNC(=O)c1ccc(Cl)cc1)N[C@H]1CCCc2ccccc21`, “inactive”. Take `O=C(CCNC(=O)c1ccccc1Cl)NC1CCCc2ccccc21` (stereo not given): the compound was called inactive. To `O=C(CCNC(=O)c1ccc(OC(F)(F)F)cc1)N[C@@H]1CCCc2ccccc21` belongs “inactive”. To `CC(c1ccccc1)N(C)C(=O)CCNC(=O)c1ccc(Cl)cc1` (stereo not given) belongs “inactive”; to `Cc1cccc(C(=O)NCCC(=O)NC2CCCc3ccccc32)c1` (stereo not given), “inactive”; to `O=C(CCNC(=O)c1ccc(Cl)cc1)NC1CCCc2ccccc21` (stereo not given), “inactive”. Next, `O=C(CNC(=O)c1ccc(C(F)(F)F)cc1)N[C@@H]1CCCc2ccccc21`: “inactive”; `O=C(CCNC(=O)c1cccc(Cl)c1)N[C@@H]1CCCc2ccccc21`: “inactive”. Regarding `O=C(Cc1ccc(Cl)cc1)NCCC(=O)N[C@@H]1CCCc2ccccc21`, the result was inactive.

On to `O=C(NC1CCOc2ccccc21)C1CCCN(C(=O)c2ccc(Cl)cc2)C1` (stereo not given), for which the result was inactive. Next, `O=C(CCNC(=O)c1ccc(C(F)(F)F)cc1)N[C@@H]1CCCc2ccccc21`: “inactive”. Regarding `NCCC(=O)N[C@@H]1CCCc2ccccc21`, the compound was called inactive. To `O=C(CCCNC(=O)c1ccc(C(F)(F)F)cc1)N[C@@H]1CCCc2ccccc21` belongs “inactive”; to `O=C(CNC(=O)c1ccc(OC(F)(F)F)cc1)N[C@@H]1CCCc2ccccc21`, “inactive”. To `CC(C)(C)OC(=O)NCCC(=O)N[C@@H]1CCCc2ccccc21` belongs “inactive”; to `O=C(CCNC(=O)c1ccccc1)N[C@@H]1CCCc2ccccc21`, “inactive”. Consider `COc1ccccc1C(C)NC(=O)CCNC(=O)c1ccc(Cl)cc1` (stereo not given), for which the result was inactive.

For the compound `CC(NC(=O)CCNC(=O)c1ccc(Cl)cc1)c1ccc(F)cc1` (stereo not given), the call was inactive. To `O=C(CCNC(=O)c1ccc(Cl)c(Cl)c1)N[C@@H]1CCCc2ccccc21` belongs “inactive”.
